Source: PubChem BioAssay
hcDAF-12 act = H. contortus DAF-12 nuclear receptor activators, primary screen, cell-based, luminescence, HEK293, lit1-tk-luc reporter; HEK293 hcDAF-12 lit1-tk-luc reporter; 0% DMSO, 100% Δ7-dafachronic acid; AID 652067, 2013; actives 1.4% (n = 370,000); activation, % at 6.8 µM;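 active = activation above the mean of all tested compounds plus 3 SD, cut at about 5.5% in these data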
hgDAF12 agonist = H. glycines DAF-12 receptor agonists, primary screen, cell-based, luminescence, HEK293, GAL4 fusion, UAS-luciferase. Nuclear hormone receptor DAF-12 (Heterodera glycines), GAL4 fusion. HEK293 GAL4-hgDAF12 UAS-luciferase reporter, agonist luminescence; normalized to butyrate control. activation, % at 6.8 µM. actives 1.8% (n = 370,000);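 active = activation above a cutoff set at the mean of all screened compounds plus 3 SD, cut at about 10% in these data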
DAX1 inh-1 = DAX1 (NR0B1) inhibitors on StAR promoter, primary screen, cell-based, luminescence, SF-1 (NR5A1), full-length DAX-1. HEK293T StAR-luciferase reporter, SF-1/DAX-1 repression relief. inhibition, % at 6.8 µM. actives 1.1% (n = 370,000). AID 652010, 2013;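 active = inhibition above the mean over all tested compounds plus 3 SD, cut at about 3.6% in these data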;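 note: higher inhibition means more luminescence from relief of DAX-1 repression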
DAX1 inh-2 = DAX1 (NR0B1) inhibitors, primary screen, cell-based, HEK293, Gal4-DAX1, luciferase luminescence; Nuclear receptor subfamily 0 group B member 1 (Homo sapiens), P51843; HEK293 Gal4-DAX1 luciferase reporter; inhibition, % at 6.75 µM; actives 0.99% (n = 340,000);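 active = inhibition above the mean over all tested compounds plus 3 SD, cut at about 4.2% in these data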;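 note: inhibition shows as a rise in luminescence from relieved DAX1 repression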
Target sequence (P51843 207-470 limits assumed): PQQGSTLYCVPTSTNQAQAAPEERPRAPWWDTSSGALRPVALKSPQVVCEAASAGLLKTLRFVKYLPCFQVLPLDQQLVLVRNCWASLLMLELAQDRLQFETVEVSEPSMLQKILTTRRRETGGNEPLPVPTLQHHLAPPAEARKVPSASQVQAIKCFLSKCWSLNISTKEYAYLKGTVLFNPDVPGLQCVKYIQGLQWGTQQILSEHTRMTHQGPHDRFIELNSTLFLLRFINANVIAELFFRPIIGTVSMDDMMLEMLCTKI
AHR activator = AHR activators, primary screen, cell-based, luminescence, luciferase reporter, human; Aryl hydrocarbon receptor (Homo sapiens), P35869; AHR-responsive luciferase reporter cells; activation, % at 5 µM; actives 2.5% (n = 320,000); AID 2796, 2010; in the data active = activation above about 47%
ssDAF12 agonist = S. stercoralis DAF-12 nuclear receptor activators, primary screen, cell-based, luminescence, HEK293, GRIP1 co-expression, lit1-tk-luc; Nuclear hormone receptor DAF-12 (Strongyloides stercoralis); HEK293 ssDAF-12/GRIP1 lit1-tk-luc reporter; % of 3 µM dafachronic acid response; activation, % at 6.8 µM; actives 1% (n = 370,000); AID 652126, 2013;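 active = activation above the mean over all tested compounds plus 3 SD, cut at about 0.9% in these data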
Large screens that a line does not name were inactive. Sampled rows, rich in hits. Any-hit rate of the full collection: about 5.7%.

CN(Cc1ccccc1)C(=O)CN1C(=O)c2ccc([N+](=O)[O-])cc2C1=O	none
CC1CN(CC(=O)Nc2ccc(Br)cn2)CC(C)O1 (configuration not stated)	none
CC(=O)Cc1nsc(Nc2ccc3c(c2)OCCO3)n1	hgDAF12 agonist 12
CC(OC(=O)c1ccc(CN2CCCC2=O)cc1)C(=O)Nc1ccc(Cl)cc1 (configuration not stated)	none
CSc1n[nH]c(=O)n1C1CCCCC1	DAX1 inh-2 6.0
O=C1CSc2ccccc2N1Cc1ccc(F)cc1	ssDAF12 agonist 1.4
CN(CC(=O)Nc1cccc(F)c1)C(=O)c1cccc(S(=O)(=O)N2CCN(Cc3ccccc3)CC2)c1	ssDAF12 agonist 11.3 (no result: AHR activator)
O=C(Nc1ccc(NC(=O)c2cccs2)c(Cl)c1)c1ccco1	AHR activator 64
Cc1ccc(CN2CCC(CNC(=O)Nc3ccccc3F)CC2)cc1	DAX1 inh-2 4.4
Cc1noc(C)c1COC(=O)c1cccc(S(=O)(=O)N2CCOCC2)c1	none
Fc1ccc(-c2noc(-c3ccc4c(c3)CCO4)n2)cc1	AHR activator 62 (no result: DAX1 inh-2)
Cc1cc(Br)cn2c(Cc3cccc(F)c3)c(-c3ccccc3)nc12	none (no result: DAX1 inh-2, AHR activator)
CN1c2ccccc2C2(C)CCCC3=Cc4cc([N+](=O)[O-])cc([N+](=O)[O-])c4OC312 (configuration not stated)	none
CN(C)c1ccc(NC(=O)CN2CCc3ccccc3C2)cc1	hcDAF-12 act 5.7
c1cncc(-c2nc3ccccc3s2)c1	none
c1csc(-c2nn[nH]n2)c1	none
CSCc1ccc(C(=O)OCc2nc3ccccc3s2)o1	hcDAF-12 act 6.2, hgDAF12 agonist 12
CC1(C)CC2CC(C)(CN2C(=O)COC(=O)c2n[nH]c(=O)c3ccccc23)C1 (configuration not stated)	DAX1 inh-2 4.4
O=c1c(C=NCCCn2ccnc2)c(-c2ccccc2)[nH]n1-c1nc2ccccc2s1	DAX1 inh-1 4.3
CCOC(=O)C1=C(C)OC(N)=C(C#N)C1c1ccsc1 (configuration not stated)	none (no result: hcDAF-12 act, hgDAF12 agonist, DAX1 inh-1, ssDAF12 agonist)
Cn1c(NC(=O)C[n+]2cc(-c3ccc(F)cc3)n3c2CCC3)cc(=O)n(C)c1=O	none
O=C(Nc1c(O)c2ccccc2[nH]c1=O)c1ccco1	AHR activator 78.2
CCOCC(=O)Nc1c(C(=O)Nc2ccc(OC)cc2OC)oc2ccccc12	AHR activator 67
CC(=O)c1ccc(Nc2cc(C)nc3ccccc23)cc1	none
CN(C)CCCNc1cc(C(C)(C)C)nc2c(-c3ccccc3)cnn12	DAX1 inh-2 4.7, ssDAF12 agonist 1.3
Cc1ccccc1-c1cccc(CN2CCN(C)C(CCO)C2)c1 (configuration not stated)	DAX1 inh-2 4.6
CCOc1ccccc1NC(=O)c1cnccn1	none
CN(c1ccc(OCC(=O)Nc2ccccc2C(=O)O)cc1)S(=O)(=O)c1ccc(Cl)cc1	none
COc1ccc(N(CC(=O)Nc2ccc3c(c2)OCO3)S(=O)(=O)c2ccc(F)cc2)cc1	AHR activator 67
COc1ccc(/C=C2\SC(=O)N(CC(=O)Nc3ccc(O)cc3)C2=O)cc1OC	none (no result: AHR activator)
c1ccc(CSc2ccc(-c3ccc4c(c3)OCO4)nn2)cc1	AHR activator 74
COc1ccc(S(=O)(=O)N(C)CC(=O)Nc2ccc3c(c2)OCO3)cc1	none
Oc1nc(Nc2ccc(F)cc2)sc1/C=C1\C=Nc2ccccc21	AHR activator 122
Cc1onc(-c2c(Cl)cccc2Cl)c1C(=O)NCc1ccccn1	none
CCOC(=O)C1=C(CN2CCN(C(=O)c3ccco3)CC2)NC(=O)NC1c1ccc(OC(C)C)cc1 (configuration not stated)	none
CCOC(=O)C1CCN(c2ccc(-c3cccs3)nn2)CC1	none
COc1ccc(S(=O)(=O)N(C)C[C@H]2Oc3ccc(NS(=O)(=O)c4cccs4)cc3C(=O)N([C@H](C)CO)C[C@@H]2C)cc1	none (no result: AHR activator)
COC(=O)c1ccc(CN2CCN(Cc3ccccc3)C(CCO)C2)cc1 (configuration not stated)	none
C/C(Cl)=C\Cn1c(O)c(N=NC(N)=S)c2ccccc21	none
CCc1cccc(NC(=O)CN(C)S(=O)(=O)c2cccc3nsnc23)c1	none
O=C(/C=C/c1ccccc1[N+](=O)[O-])NCc1ccc(Cl)cc1	none
Cc1ccc(S(=O)(=O)Nc2cccc3ncccc23)s1	none (no result: hcDAF-12 act, hgDAF12 agonist, DAX1 inh-1, ssDAF12 agonist)
Cc1ccc(Cc2c(-c3ccc(C)cc3)nc3ccc(Cl)cn23)cc1	DAX1 inh-1 3.8 (no result: AHR activator)
Cc1cc(=O)n2[nH]c(N)c(N=Nc3ccccc3F)c2n1	none
CCn1c2ccccc2c2cc(NC(=O)CSc3nnc(-c4ccc(OC)cc4)n3N)ccc21	AHR activator 48.5
CC(Oc1ccccc1)C(=O)N=Nc1c(O)[nH]c2ccc(Br)cc12 (configuration not stated)	ssDAF12 agonist 2.2
CCC(C)c1ccc(NC(=O)c2ccco2)cc1 (configuration not stated)	hgDAF12 agonist 11 (no result: AHR activator)
CC1CCCC(NC(=O)CSc2ncccn2)C1C (configuration not stated)	none
COC(=O)c1ccc(NN=Nc2ccc(C)cc2)cc1	hcDAF-12 act 6.0, hgDAF12 agonist 11
CSCc1nc2sc(C(=O)Nc3nc(C)cs3)c(C)c2c(=O)[nH]1	hgDAF12 agonist 11.8
Cc1[nH]nc(Nc2ccc(Br)cc2)c1[N+](=O)[O-]	hgDAF12 agonist 11.9, DAX1 inh-2 5.6, AHR activator 125.1, ssDAF12 agonist 1.3
CCCCn1c(N)c(-c2nc3ccccc3o2)c2c([N+](=O)[O-])nn(CC)c(=O)c21	none
O=C(NCCc1ccc(Cl)cc1)c1ccc2ccccc2n1	hcDAF-12 act 6.0
COCCNC(=O)C1CC(c2ccccc2[N+](=O)[O-])=NO1 (configuration not stated)	none
COc1cccc(NC(=O)c2cccs2)c1	hgDAF12 agonist 13
C#CCSc1nnnn1-c1cccc(Cl)c1	DAX1 inh-2 4.3
CC(C)NC(=O)C(Cc1ccccc1)N1C(=O)c2ccccc2C1=O (configuration not stated)	AHR activator 55
